Assay results published in PubChem BioAssay AID720514 (Broad Institute, 2013).
The whole screen tested about 2,100 compounds, of which about 300 (14%) were called active. Inconclusive results (about 2%) are left out.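 How the source made its calls: active means every replicate test run called active, with the signal falling and half-maximal concentration within twice the top valid dose; inconclusive means the replicate test runs disagree in their calls; inactive means every test run inactive, including effects in the opposite direction.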 Not all results are given here. Entries with a potency or affinity are not part of this list.

Assay: reduced cellular PGC1a acetyl-lysine signal – cell-based, cherry-picked samples, dose response (AID 720514);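 further: 0% = neutral control wells and -100% = positive control wells; actives lower the acetylation signal so they count as inhibitors of PGC1a acetylation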
Settings: U2OS PGC1a acetylation, AlphaLISA, overnight; series mostly up to 19.5 µM; activity change, negative = inhibition: at the top concentration

Activity change, negative = inhibition, inactive:
CC1=CC(C)(C)N2C(=O)C3(SCC(=O)N3c3ccc(F)cc3)c3cc(C)cc1c32 (configuration not stated) 65.8%
NC(=O)Cn1cc(C(=O)c2cccs2)c2ccccc21 101%
C[C@@H]1CN([C@@H](C)CO)C(=O)c2c(c3ccccc3n2C)-c2ccccc2CO[C@@H]1CN(C)C(=O)c1ccc(F)cc1 154% [at 21 µM]
O=S(=O)(NCc1ccccc1Br)c1ccccc1Br 43.5%
COCCN(C)Cc1nc(C(c2ccccc2)c2ccccc2)no1 41.6%
Cc1cc(C(F)(F)F)n(-c2nc(C(=O)NNS(=O)(=O)c3ccccc3[N+](=O)[O-])cs2)n1 65.3%
O=C(NCCC1=CCCCC1)c1coc(=O)c(Br)c1 27.7%
O=C(NCc1cccnc1)c1ccc(NC(=O)c2cccc([N+](=O)[O-])c2)cc1 327%
COc1cc(/C=C2\SC(=O)NC2=O)ccc1Oc1ccc([N+](=O)[O-])cn1 54%
COc1ccc(CN2CCn3ncc(C(=O)Nc4ccccc4)c3C2=O)cc1 30.6%
COc1ccc(C#Cc2c(-c3ccccc3)n(-c3ccccc3)c3ccc(CO)cc23)cc1 101%
CC12CCC(C1)C(C)(C)C2NS(=O)(=O)c1ccc(F)cc1 (configuration not stated) 96.9%
COc1ccc(NC(=O)c2sccc2SCc2cccc(C(F)(F)F)c2)cc1 93.2%
O=C(Cn1c(CN2CCCCC2)nc2ccccc2c1=O)Nc1ccccc1 59.2%
COc1ccc(Cn2nnnc2C(C(C)C)N(Cc2ccco2)Cc2cccs2)cc1 (configuration not stated) 116%
COc1ccc(S(=O)(=O)N(C)CC(=O)Nc2cccc(C(C)=O)c2)cc1Cl 89.1%
COc1cccc(C(=O)/C=C/c2ccc(OCC#N)c(OC)c2)c1 44.8% [at 10 µM]
COc1ccc(S(=O)(=O)NNC(=O)c2csc(-n3nc(C)cc3C(F)(F)F)n2)cc1 46.5% [at 10 µM]
COc1ccc(Nc2nnc(-c3ccc(C(=O)NCCO)cc3)c3ccccc23)cc1 89.6%
Cn1ncc(Cl)c1C(=O)Nc1sc2c(c1C(N)=O)CCC2 44.2% [at 10 µM]
N#Cc1cccc(C(c2nnnn2C2CCCC2)N2CCCCCC2)c1 (configuration not stated) 81.4%
Cc1c(C(=O)N2CCN(c3ccccn3)CC2)sc2ncnc(N3CCN(c4ccccc4)CC3)c12 34.3%
COc1cc(NC(=O)c2cccs2)c(OC)cc1NC(=O)CCC(=O)Nc1ccc2ncccc2c1 202% [at 10 µM]
Cc1ccc(CC(=O)N2CCN(c3ccc([N+](=O)[O-])cc3)CC2)cc1 228%
O=C(Nc1ccc(F)cc1F)N1CCCN(c2ccc([N+](=O)[O-])cn2)CC1 107%
CS(=O)(=O)N(CC(=O)N1CCN(c2ccccc2)CC1)c1cccc(Br)c1 51.7%
O=C(COc1ccc(Cl)cc1)NCCCNC(=O)c1cccnc1 238% [at 10 µM]
Cc1ccc(OCC(=O)NCCCNC(=O)c2cccnc2)cc1C 201% [at 10 µM]
Cc1cc2oc(=O)cc(CN3CCC(C)CC3)c2cc1C 50.6%
O=C(CN1CCC(n2nnc3ccccc32)CC1)NCc1cccs1 118%
C=CCNC(=O)c1ccc(CN2CCC(Cc3ccccc3)CC2)cc1 29.6%
Cc1cc(C(=O)NNS(=O)(=O)c2ccc(F)cc2)nn1C(C)(C)C 430% [at 10 µM]
COc1ccc(CCCNC(=O)C2(C)Cc3c(-c4ccc5c(c4)OCO5)ccnc3O2)cc1 (configuration not stated) 25%
CCOc1ccc(NC2c3ccccc3C(=O)N2Cc2ccc3c(c2)OCO3)cc1 (configuration not stated) 38.7%
COc1cc(CN2[C@@H]3CNC[C@H]2C3c2ccc(-c3ccccc3)cc2)cc(OC)c1 (some centres not stated) 44.3%
O=C(c1ccccc1Nc1ccc(SC(F)F)cc1)N1CCCCCC1 61.7%
Cc1cccc(Nc2nnc(-c3ccc(C(=O)N4C[C@H]5C[C@H](C4)c4cccc(=O)n4C5)cc3)c3ccccc23)c1 64.7%
COC(=O)[C@H](Cc1ccccc1)N(C)S(=O)(=O)c1cccc(S(=O)(=O)N(C)[C@@H](Cc2ccccc2)C(=O)OC)c1 47.9%
Cc1csc(NC(=O)NC2(C(F)(F)F)Oc3ccccc3O2)n1 85.6% [at 10 µM]
O=C(Nc1cccc(C(F)(F)F)c1)c1sc(Cl)nc1C(F)(F)F 62.9%
Cc1cccc(C)c1OC1(c2ccccc2)OC(=O)c2ccccc21 (configuration not stated) 94.7%
O=C(CCn1nnc2ccccc21)Nc1nnc(Cc2ccccc2)s1 87.3%
O=S(=O)(NC12CC3CC(CC(C3)C1)C2)c1ccc(F)cc1 47.5%
O=C(CSc1nnc(Cn2cnc3ccccc32)o1)c1ccccc1 172%
CCOc1ccc(-c2nnn(CC#N)n2)cc1OC 186% [at 10 µM]
Cc1cc(C)c2oc(C(=O)N(Cc3ccccc3)c3ccccn3)cc(=O)c2c1 44.6%
Cc1ccc(NC(=O)CN(C)S(=O)(=O)c2cccs2)c(Br)c1 48.4%
N#C/C(=C(/O)c1ccco1)c1nc2ccccc2[nH]1 286%
COc1ccc(-c2c(-c3cc(OC)cc(OC)c3)n(C)c3ccc(-c4cnc(N)nc4)cc23)cc1 119%
Cc1cc(S(=O)(=O)c2ccc([N+](=O)[O-])cn2)ccc1Br 105% [at 10 µM]
O=C(NCCC1CCCCN1S(=O)(=O)c1cccs1)C(=O)Nc1ccc(F)cc1F (configuration not stated) 81.8%
O=C(Cc1ccccn1)NCC[C@@H]1CC[C@H](NC(=O)Nc2ccc(C(F)(F)F)cc2)[C@H](CO)O1 -0.998%
O=C(Cc1ccccn1)NCC[C@H]1CC[C@H](NC(=O)Nc2ccc(C(F)(F)F)cc2)[C@H](CO)O1 12.7% [at 21 µM]
CCOC(=O)C(Cc1ccc(NC(=O)/C(=C\c2ccccc2)NC(=O)c2ccccc2)cc1)N1C(=O)c2ccccc2C1=O (configuration not stated) 39.8%
O=C(NCc1cccs1)C1Cc2c(-c3ccc(Cl)cc3)ccnc2O1 (configuration not stated) 95.1%
C[n+]1c2n(c3ccccc31)N=C(c1cc(C(C)(C)C)c(O)c(C(C)(C)C)c1)CS2 119%
COc1ccc([N+](=O)[O-])cc1NCc1ccccc1 131% [at 10 µM]
Cc1cc(C)c2c(-n3cccc3)c(C(=O)NNS(=O)(=O)c3ccc(F)cc3)sc2n1 109%
CCOC(=O)C1=CC[C@@H](c2ccccc2)N(S(=O)(=O)c2ccc(C)cc2)[C@H]1c1ccc(CC)cc1 153% [at 10 µM]
CCN(CC)c1ccc(NC(=O)c2cc(OC)cc(OC)c2)c(C)c1 58.6%
CCOC(=O)c1ccc(NC(=O)N2CCc3ccccc3C2)cc1 223% [at 10 µM]
CC1(Cc2ccc(Cl)cc2)C(=O)Nc2c(Cl)ccc(Cl)c21 (configuration not stated) 87.1%
Cc1ccc(OCC(=O)N2CC(C)OC(C)C2)c([N+](=O)[O-])n1 (configuration not stated) 44.5% [at 10 µM]
CCOC(=O)C(C)n1cnc2c(nnn2-c2ccc(C)cc2)c1=O (configuration not stated) 43%
COc1ccc2nc3c(cc2c1)c(NC(=O)c1cccs1)nn3CC(C)C 83% [at 10 µM]
O=C(NCc1ccccc1)C(c1ccccc1)N(C(=O)c1csnn1)c1ccc(F)cc1 (configuration not stated) 84.8%
O=C(Nc1ccc(Nc2ccncc2)cc1)c1ccc([N+](=O)[O-])cc1 65.5% [at 10 µM]
CO[C@@H]1CN(C)C(=O)c2cc(NC(=O)c3ccc(Oc4ccccc4)cc3)ccc2OC[C@@H](C)NC[C@@H]1C 62.6%
CCC(=O)Nc1ccc2c(c1)OC[C@@H](C)N(C(=O)c1cnccn1)C[C@H](C)[C@H](OC)CN(C)C2=O 30.5%
CCC(=O)N1C[C@H](C)[C@@H](OC)CN(C)C(=O)c2ccc(NC(=O)Nc3ccccc3)cc2OC[C@@H]1C 29.8%
CCOC(=O)C1(N(CC)CC)Sc2cc(C)ccc2NC1=O (configuration not stated) 115%
CC(=O)Nc1sc2c(c1-c1nc3ccccc3s1)CN(C(C)C)CC2 174%
C[C@@H]1CN([C@H](C)CO)C(=O)CCCn2nncc2CO[C@H]1CN(C)C(=O)C1CC1 49.1%
O=C(Cc1ccccc1)Nc1ccc(NC(=O)c2ccco2)nc1 95.1% [at 10 µM]
CC(=O)C1=CCC(c2cccc3ccccc23)N(S(=O)(=O)c2ccc(C)cc2)C1 (configuration not stated) 37.8%
CCOC(=O)N1CCN(C(=O)C(NS(=O)(=O)c2cccc3nsnc23)c2ccccc2)CC1 (configuration not stated) 46%
Cc1cccc(CS(=O)(=O)c2ncc(Cl)c(C(=O)Nc3ccc(F)cc3)n2)c1 41% [at 10 µM]
O=C(COC(=O)c1ccco1)NCc1ccc2c(c1)OCO2 35.4%
COc1ccc(C2CC(=O)N(C)c3ccccc3S2)cc1 (configuration not stated) 72.4%
CC1(C)CCCN(C(=O)N2c3ccccc3Sc3ccccc32)C1 99.6% [at 10 µM]
Cc1ccc(S(=O)(=O)CCSC(=N)N)cc1 87.2%
CC(=O)c1ccc(NC(=O)CSCC(=O)Nc2ccc3ccccc3c2)cc1 32.2%
CC1CC1C(=O)OCC(=O)NCc1ccc(Cl)cc1 (configuration not stated) 43.3%
COc1ccc(CC(=O)OCC(=O)NCc2ccco2)cc1 64.8%
O=C(NCc1ccco1)c1scc2c1OCCO2 30.4%
CC1CCCCN1C(=O)/C(=C\c1ccccc1)c1ccccc1 (configuration not stated) 26.4%
CCSc1ccc(NC(=O)c2cccnc2)cc1 210%
CCS(=O)(=O)N[C@H]1C=C[C@H](CC(=O)N2CCCCC2)O[C@H]1CO 46.5%
C[C@H]1CN([C@@H](C)CO)S(=O)(=O)c2ccc(-c3cncnc3)cc2O[C@H]1CN(C)C(=O)CN(C)C 47.6% [at 10 µM]
CC(=O)N(C)C[C@H]1Oc2cc(-c3ccc(C#N)cc3)ccc2S(=O)(=O)N([C@@H](C)CO)C[C@@H]1C 25.3%
COc1ccc(S(=O)(=O)Nc2ccc3c(c2)C(=O)N([C@@H](C)CO)C[C@@H](C)[C@H](CN(C)S(=O)(=O)c2ccc(Cl)cc2)OCCCC[C@H](C)O3)cc1 38.2% [at 10 µM]
COc1cc(CN2CC3(CCN(S(=O)(=O)c4cccs4)CC3)c3c(n(C)c4cc(OC)ccc34)[C@H]2CO)cc(OC)c1 49.9%
O=S(=O)(c1cccc(F)c1)N1CCN(Cc2cc3c(cc2Br)OCCO3)CC1 201%
Cc1ccc(-n2cccn2)c(CN2CCCC(C(=O)c3sccc3C)C2)c1 (configuration not stated) 61.7%
CCCNC(=O)[C@H]1[C@H](CO)[C@H]2Cn3c(ccc(-c4ccccc4)c3=O)[C@H]2N1C(=O)C1CC1 37.3%
Cc1cc2c(cc1S(=O)(=O)N1CCc3ccccc31)NC(=O)CO2 75.4%
CCOc1ccccc1N(C)C(=O)C1CCN(S(=O)(=O)c2cccc3nonc23)CC1 65.8%
